Reference: PubChem BioAssay (NCATS)
Inconclusive results are not listed. A call without a number means that no potency is given here. Calls of active or inactive are those of the source. Unless noted, the call rests on the fitted dose curve; in most records, active means well fitted curve in the direction sought with a large enough effect; inconclusive means small, poorly fitted or top-dose-only effect, or another doubt; inactive means no such curve, though single readings can be large; an effect the other way counts as inactive or inconclusive.

Assays:
[1] = qHTS for differential inhibitors of proliferation of Plasmodium falciparum line HB3 (AID 1886); conditions: Potency: Plasmodium falciparum HB3 proliferation inhibition;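 further: parasites grown with compound for 72 h before SYBR Green readout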; further: potency means the concentration at half of the fitted maximal effect
[2] = qHTS Assay for Modulators of Human Peripheral Myelin Protein 22 (PMP22) Expression/Activity (AID 1967; active means well fitted curve in the direction sought with a large enough effect in the signal ratio; the % refers to the signal ratio)
How it was run: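 Quantitative HTS in a mouse Schwann cell line expressing dual click beetle luciferases: Pmp22 promoter (green) and control EF-alpha promoter (red). After 24h treatment, corrected green/red signal ratio gave %Activity relative to untreated cells.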

[3] = molecular target: Ferritin light chain (Equus caballus) (UniProt P02791); experiment: qHTS Validation Assay for Identification of Novel General Anesthetics (AID 2323)
Sequence of Ferritin light chain (Equus caballus) (P02791 2-175 limits assumed): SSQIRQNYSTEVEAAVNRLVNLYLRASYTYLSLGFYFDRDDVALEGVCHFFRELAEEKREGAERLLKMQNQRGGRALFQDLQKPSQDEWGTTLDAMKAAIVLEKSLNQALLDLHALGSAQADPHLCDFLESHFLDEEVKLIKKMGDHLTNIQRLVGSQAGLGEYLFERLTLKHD
How it was run: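 Apoferritin from horse spleen (10 uM) was mixed with 1-aminoanthracene at 50% saturation in PBS, then compounds were added. After 10 min at room temperature, fluorescence was read (ex 380 nm, em 535 nm) and normalized to free-probe and complex controls.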

[4] = molecular target: ATP-dependent DNA helicase Q1 (Homo sapiens) (UniProt P46063); experiment: qHTS Validation Assay for Inhibitors of RecQ-Like Dna Helicase 1 (RECQ1) (AID 2353)
Sequence of ATP-dependent DNA helicase Q1 (Homo sapiens) (P46063 whole entry, looked up): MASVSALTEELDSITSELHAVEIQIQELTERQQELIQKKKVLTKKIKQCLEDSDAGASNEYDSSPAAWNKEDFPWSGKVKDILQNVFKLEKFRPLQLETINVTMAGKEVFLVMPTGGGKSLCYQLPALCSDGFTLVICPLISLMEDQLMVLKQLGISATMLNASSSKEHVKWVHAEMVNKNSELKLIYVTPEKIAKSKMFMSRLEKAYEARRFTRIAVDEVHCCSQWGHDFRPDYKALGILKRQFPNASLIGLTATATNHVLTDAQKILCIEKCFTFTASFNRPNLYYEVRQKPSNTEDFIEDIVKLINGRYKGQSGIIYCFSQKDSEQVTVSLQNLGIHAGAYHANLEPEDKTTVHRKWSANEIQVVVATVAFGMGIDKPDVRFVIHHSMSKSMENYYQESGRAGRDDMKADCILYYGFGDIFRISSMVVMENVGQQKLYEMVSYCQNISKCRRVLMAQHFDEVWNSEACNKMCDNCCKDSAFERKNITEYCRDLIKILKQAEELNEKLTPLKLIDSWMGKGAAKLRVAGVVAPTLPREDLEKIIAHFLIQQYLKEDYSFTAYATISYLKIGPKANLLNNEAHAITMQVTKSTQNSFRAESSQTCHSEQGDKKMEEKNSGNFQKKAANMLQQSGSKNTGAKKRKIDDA
How it was run: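 50 nM RECQ1T1 preincubated 15 min with compound in Tris pH 8.0 buffer with MgCl2, DTT, Tween-20 and 2.5 ug/ml poly(dI-dC); started with 200 nM TAMRA/BHQ-2 forked duplex and 2 mM ATP. Unwinding read as fluorescence (525/598 nm), two reads 2 h apart.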

[5] = Cytometric Cell-Based qHTS for Inhibitors of the mTORC1 Signaling Pathway in MEF (Tsc2-/-, p53-/-) Cells (AID 2660);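 further: Tsc2 and p53 null MEFs carrying empty vector with compound for 24 h; percent of cells above a phospho-rpS6 to PI ratio cutoff in each well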
How it was run: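 Percent of cells positive for normalized phospho-S6 staining is reported, with the cutoff set from rapamycin (7.5 nM) versus DMSO wells. Tsc2-/-, p53-/- MEFs received compound for 24 hrs.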

[6] = High Content Imaging Cell-Based qHTS for Inhibitors of the mTORC1 Signaling Pathway in MEF (Tsc2-/-, p53-/-) Cells (AID 2666); conditions: at 38.3 µM (top of the series);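 further: percent of cells scored positive for phospho-rpS6 Ser235/236 immunostaining by imaging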
How it was run: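 Cells were plated, dosed with compound after 24 hrs, and incubated another 24 hrs at 37 degree Celsius. Fixed cells were immunostained for phospho-rpS6 Ser235/236 and counterstained, and the normalized signal was scored as % active cells against rapamycin and DMSO controls.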

[7] = High Content Imaging Cell-Based qHTS for Inhibitors of the mTORC1 Signaling Pathway in MEF Cells (AID 2667); further: potency means the concentration at half of the fitted maximal effect
How it was run: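 Immunofluorescence for rpS6 phosphorylation in MEFs of Tsc2-/-, p53-/- background rescued with WT Tsc2. Compound exposure lasted 24 hrs. Inhibition was scored against rapamycin-treated control wells.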

[8] = Cytometry Cell-Based qHTS for Inhibitors of the mTORC1 Signaling Pathway in MEF cells (AID 2668); further: potency means the concentration at half of the fitted maximal effect
How it was run: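 Pathway inhibition in WT Tsc2-rescued Tsc2-/-, p53-/- MEFs is measured as the Alexa-488 phospho-rpS6 to propidium iodide intensity ratio after 24 hrs of compound at 37 degree Celsius. PI-stained cell number gives viability.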

[9] = molecular target: RecQ-like DNA helicase BLM (Homo sapiens) (UniProt P54132); experiment: qHTS Validation Assay for Inhibitors of Bloom's syndrome helicase (BLM) (AID 2364)
Sequence of RecQ-like DNA helicase BLM (Homo sapiens) (P54132 whole entry, looked up): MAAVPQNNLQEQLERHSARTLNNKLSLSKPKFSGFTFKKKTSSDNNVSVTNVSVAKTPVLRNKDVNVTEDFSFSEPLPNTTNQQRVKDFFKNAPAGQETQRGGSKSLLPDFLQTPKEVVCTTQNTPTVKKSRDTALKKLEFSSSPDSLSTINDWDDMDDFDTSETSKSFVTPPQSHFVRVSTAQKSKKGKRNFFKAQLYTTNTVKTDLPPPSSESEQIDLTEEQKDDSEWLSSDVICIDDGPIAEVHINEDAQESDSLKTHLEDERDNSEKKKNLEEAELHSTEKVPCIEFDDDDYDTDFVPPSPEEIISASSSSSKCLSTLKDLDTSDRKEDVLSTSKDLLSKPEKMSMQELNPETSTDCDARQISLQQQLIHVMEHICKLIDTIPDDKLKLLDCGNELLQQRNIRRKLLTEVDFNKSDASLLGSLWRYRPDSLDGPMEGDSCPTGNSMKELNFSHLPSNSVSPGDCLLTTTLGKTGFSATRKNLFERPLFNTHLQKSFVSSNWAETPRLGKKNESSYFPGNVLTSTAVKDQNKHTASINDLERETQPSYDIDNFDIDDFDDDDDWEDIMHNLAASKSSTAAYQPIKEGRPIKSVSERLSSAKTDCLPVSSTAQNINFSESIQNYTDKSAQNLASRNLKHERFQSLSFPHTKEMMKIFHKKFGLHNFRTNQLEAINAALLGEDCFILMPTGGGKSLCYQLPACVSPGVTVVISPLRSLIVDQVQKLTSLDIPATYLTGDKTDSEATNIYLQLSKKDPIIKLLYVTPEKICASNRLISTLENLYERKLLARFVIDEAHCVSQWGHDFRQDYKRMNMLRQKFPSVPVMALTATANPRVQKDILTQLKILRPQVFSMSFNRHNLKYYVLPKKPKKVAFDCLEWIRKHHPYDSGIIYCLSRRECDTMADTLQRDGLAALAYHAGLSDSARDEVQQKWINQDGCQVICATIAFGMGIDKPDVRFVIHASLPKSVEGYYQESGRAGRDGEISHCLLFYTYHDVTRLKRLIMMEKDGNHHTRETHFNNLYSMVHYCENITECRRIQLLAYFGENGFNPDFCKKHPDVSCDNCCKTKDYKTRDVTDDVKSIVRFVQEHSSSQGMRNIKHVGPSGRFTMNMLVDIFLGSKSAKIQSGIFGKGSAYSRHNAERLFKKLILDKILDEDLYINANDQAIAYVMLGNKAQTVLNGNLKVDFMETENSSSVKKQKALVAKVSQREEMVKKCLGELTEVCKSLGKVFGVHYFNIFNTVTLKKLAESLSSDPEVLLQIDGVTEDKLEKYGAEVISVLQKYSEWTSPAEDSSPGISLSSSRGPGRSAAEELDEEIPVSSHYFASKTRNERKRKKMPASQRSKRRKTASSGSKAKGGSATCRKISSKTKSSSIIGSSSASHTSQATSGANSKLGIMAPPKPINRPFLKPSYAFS
How it was run: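 Forked 20-bp duplex substrate (200 nM, TAMRA/BHQ-2) plus 2 mM ATP added after 15 min compound preincubation with 50 nM enzyme, pH 8.0, poly(dI-dC) 2.5 ug/ml. Strand separation followed by fluorescence (525/598 nm) over 2 h, normalized to enzyme-free and DMSO controls.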

[10] = qHTS Assay for Identification of Small Molecule Inducers of Hypoxia Response (AID 2120; active means well fitted curve in the direction sought with a large enough effect in the signal ratio, with a control signal flat, not every such curve was filed as active; the % refers to the signal ratio)
How it was run: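 HRE-bla ME-180 cells in Opti-MEM with 0.5% dialyzed FBS, pre-plated 4-5 h, then compound titration for 17 h at 37 degrees Celsius. CCF4 loaded 2.5 h at room temperature; 460/530 nm ratio gave %Activity and AC50 for induction.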

| SMILES | Potency [1] | outcome [2] | outcome [3] | outcome [4] | outcome [5] | outcome [6] | Potency [7] | Potency [8] | outcome [9] | outcome [10] |
| --- | --- | --- | --- | --- | --- | --- | --- | --- | --- | --- |
| Nc1cc(Cl)c(NC2=NCCN2)c(Cl)c1 | inactive | inactive | inactive | inactive | inactive | inactive | inactive | inactive |  |  |
| CNCCC=C1c2ccccc2CCc2ccccc21 | 11.2 µM (active) |  |  | inactive |  |  |  |  | inactive |  |
| C[N+]1(CCCCC[N+]2(C)CCCC2)CCCC1 | inactive |  | inactive | inactive | inactive | inactive | inactive | inactive |  |  |
| CC(CCc1ccccc1)NCC(O)c1ccc(O)c(C(N)=O)c1 (configuration not stated) | 12.6 µM (active) | inactive | inactive | inactive | inactive | inactive | inactive | inactive | inactive |  |
| COc1cc2c(cc1O)CC[C@@H]1[C@@H]2CC[C@]2(C)[C@@H](O)CC[C@@H]12 |  |  |  |  | inactive | inactive | inactive |  |  |  |
| C1CCc2nnnn2CC1 | inactive | inactive | inactive | inactive | inactive |  | inactive | inactive |  |  |
| O=C1CCC(c2ccc(-n3ccnc3)cc2)=NN1 | inactive | inactive | inactive | inactive | inactive | inactive | inactive | inactive | inactive |  |
| CC(C)C[C@H]1C(=O)N2CCC[C@H]2[C@]2(O)O[C@](NC(=O)[C@@H]3C=C4c5cccc6[nH]c(Br)c(c56)C[C@H]4N(C)C3)(C(C)C)C(=O)N12 |  |  |  |  | inactive | inactive | inactive |  |  |  |
| COC1=CC(=O)C[C@@H](C)[C@]12Oc1c(Cl)c(OC)cc(OC)c1C2=O |  |  |  |  |  |  |  |  |  | inactive |
| Nc1ccc(C(=O)O)cc1 |  |  |  |  |  |  |  |  |  | inactive |
| CCCCCCc1ccc(O)cc1O |  |  |  |  |  |  |  |  |  | inactive |
| CN1C2CCC1CC(OC(=O)c1c[nH]c3ccccc13)C2 (configuration not stated) |  | inactive | inactive | inactive | inactive | inactive |  |  | inactive |  |
| CNCCC(Oc1ccccc1C)c1ccccc1 (configuration not stated) | inactive |  | inactive | inactive | inactive | inactive | inactive | inactive |  |  |
| COC(=O)[C@H]1[C@H]2C[C@H]3c4[nH]c5ccccc5c4CCN3C[C@H]2CC[C@@H]1O | inactive |  | inactive | inactive | inactive | inactive | inactive | inactive |  |  |
| Oc1ccc(O)cc1 | 12.6 µM (active) |  | inactive | inactive |  |  | inactive |  |  |  |
| COc1cc(-c2ccc(=O)[nH]n2)ccc1OC(F)F | inactive |  | inactive | inactive |  |  |  |  |  |  |

| SMILES | Potency [1] | outcome [2] | outcome [3] | outcome [4] | outcome [5] | outcome [6] | Potency [7] | Potency [8] | outcome [9] | outcome [10] |
| --- | --- | --- | --- | --- | --- | --- | --- | --- | --- | --- |
| O=c1ccc2ccccc2o1 |  |  |  |  |  |  |  |  |  | inactive |
| CN=C(NC#N)Nc1ccc(C2=NNC(=O)CC2C)cc1 (configuration not stated) | inactive |  | inactive | inactive |  |  |  |  |  |  |
| CC(C)COC(=O)OCN1C(=O)CN(CCN2CC(=O)N(COC(=O)OCC(C)C)C(=O)C2)CC1=O | inactive |  |  | inactive | inactive | inactive | inactive | inactive | inactive |  |
| CC(=O)O[C@H]1C[C@@H]2CC[C@@H]3[C@H](CC[C@@]4(C)[C@H]3C[C@H]([N+]3(C)CCCCC3)[C@@H]4OC(C)=O)[C@@]2(C)C[C@@H]1[N+]1(C)CCCCC1 |  |  |  |  |  | inactive | inactive | inactive |  |  |
| CC(C)NC[C@@H](O)COc1cccc2ccccc12 | 8.91 µM (active) |  | inactive | inactive |  |  |  |  | inactive |  |
| CCCC1O[C@@H]2C[C@H]3[C@@H]4CCC5=CC(=O)C=C[C@]5(C)[C@H]4[C@@H](O)C[C@]3(C)[C@]2(C(=O)CO)O1 (some centres not stated) |  |  |  |  | inactive | inactive | inactive | inactive |  |  |
| N[C@@H](Cc1cnc[nH]1)C(=O)O | inactive | inactive | inactive | inactive | inactive | inactive | inactive | inactive |  |  |
| N[C@H](CO)C(=O)O |  |  | inactive | inactive | inactive | inactive | inactive | inactive |  |  |
| O=C(O)c1cc2cc(Cc3cccnc3)ccc2o1 | inactive | inactive | inactive | inactive | inactive | inactive | inactive | inactive |  |  |
| COc1cc(NS(C)(=O)=O)ccc1Nc1c2ccccc2nc2ccccc12 | 1.41 µM (active) |  | inactive |  |  | inactive | 3.69 µM (active) | 0.521 µM (active) |  |  |
| O=C(O)CCCCC(=O)O |  |  |  |  |  |  |  |  |  | inactive |
| CC(O)C(=O)O (configuration not stated) |  |  |  |  |  |  |  |  |  | inactive |
| CCC(NC(C)C)C(O)c1ccc(O)c(O)c1 (configuration not stated) | 8.91 µM (active) | inactive | inactive | inactive | inactive | inactive | inactive | inactive |  |  |
| CCCn1c(=O)[nH]c(=O)c2[nH]cnc21 | inactive | inactive | inactive | inactive | inactive | inactive | inactive | inactive |  |  |
| CC1(C)CCC(NC(=O)[C@@H](N)CCC(=O)O)CC1 | inactive | inactive | inactive | inactive | inactive | inactive | inactive | inactive |  |  |
| C[C@@H]1C(=O)NC2=Nc3cccc(Cl)c3CN21 | inactive | inactive | inactive | inactive | inactive | inactive | inactive | inactive |  |  |
